This is an account of results in PubChem BioAssay (NCATS).

A short description of experiment [1]: qHTS to identify inhibitors of the type 1 interferon - major histocompatibility complex class I in skeletal muscle: primary screen against the NCATS Mechanism Interrogation Plate v5.0 (MIPE) Libary (AID 1347411). Further: nearly all actives have a fitted effect of over 65% in size. Further: potency means the concentration at half of the fitted maximal effect. The essentials: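 Cells were genome-edited human myoblasts carrying a HiBit tag on endogenous HLA-B. They were treated with IFN-beta (4.0 ng/ml) and titrated compounds (top 46 uM) for 24 hrs before lytic HiBiT detection.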

The nature of experiment [2]: qHTS to identify inhibitors of the type 1 interferon - major histocompatibility complex class I in skeletal muscle: primary screen against the NCATS Pharmaceutical Collection (AID 1347407).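 Further: luminescence of HiBiT knocked into endogenous HLA-B as interferon-induced MHC class I level.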 The essentials:
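Immortalized human myoblasts (C25cl48) with HiBiT knocked into endogenous HLA-B*08:01 were stimulated with 4 ng/ml IFN-beta and treated with compounds (8-point, 1:5, top 46 uM final) for 24 h at 37 C; HiBiT lytic luminescence read.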
Background: qHTS replaces the single test concentration by a dilution series.

Experiment [3] addresses Protein phosphatase 1D (Homo sapiens) (UniProt O15297). As to the kind of experiment: RapidFire Mass Spectrometry qHTS Assay for Modulators of WT P53-Induced Phosphatase 1 (WIP1) (AID 1347424).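 Further: amount of dephosphorylated VEPPL-S-QETFS peptide product formed by WIP1.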 Further: potency means the concentration at half of the fitted maximal effect. The essentials:
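10 nM WIP1 preincubated with compounds 1 hr at room temperature in pH 7.5 Tris buffer with 30 mM MgCl2, 1 mM TCEP; 2 uM VEPPL-pS-QETFS phosphopeptide for 5 min, formic acid quench; dephosphorylated product quantified by RapidFire MS against labelled standard.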

Experiment [4] in a line: qHTS for activators of Nrf2/ARE signaling pathway screened against the NCATS CANVASS Library (AID 1347391). Further: nearly all actives have a fitted effect of over 60% in size. The essentials:
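Cells carrying an ARE-driven beta-lactamase reporter (HepG2 background) are dosed for 16 h, then stained with CCF4. Cell viability in the same wells is measured by CellTiter-Glo luminescence.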

A short description of experiment [5]: qHTS for activators of dead-cell proteases activity screened against the NCATS CANVASS Library (AID 1347392).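 Further: luminescence from protease leaking out of membrane-damaged cells cleaving impermeant substrate; rising signal means more cytotoxicity.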 In a few lines:
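HepG2 cells, 2000/well, attached 18 h at 37C, then exposed to compounds (11-point qHTS) for 5 h. Dead-cell protease release read as luminescence from cell-impermeant AAF-aminoluciferin substrate after 15 min at room temperature.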

The nature of experiment [6]: qHTS for inhibitors of ER calcium dysfunction: SERCaMP assay screened against the NCATS CANVASS Library (AID 1347393).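 Further: series mostly up to about 77 µM; lower secreted reporter signal means inhibitor of ER calcium depletion; nearly all actives have a fitted effect of over 40% in size.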 In a few lines: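 SH-SY5Y GLuc-SERCaMP, 1000 cells/well, 4 h attach; cpd 16 h, 37C/5% CO2; thapsigargin (added as 6x 600 nM) 4 h; coelenterazine; luminescence. Reduced reporter release = ER Ca stabilization.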
The nature of experiment [7]: Vero-766 cells viability qHTS against the NCATS CANVASS Library: Counterscreen for Zika virus inhibition assay (AID 1347394). Further: potency means the concentration at half of the fitted maximal effect; nearly all actives have a fitted effect of over 60% in size. The essentials:
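Uninfected Vero 766 (African green monkey) cells, 1000/well, attached overnight, then exposed 72 h at 37C to compounds (11-point qHTS). Viability read by CellTiter-Glo luminescence; media-only wells served as 100% inhibition.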

A short description of experiment [8]: Viability qHTS for inhibitors of the SERCaMP assay screened against the NCATS CANVASS Library (AID 1347400). Further: series mostly up to about 92 µM; nearly all actives have a fitted effect of over 70% in size. In a few lines: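 Cytotoxicity counter-screen: ATP content (CellTiter-Glo luminescence) of SH-SY5Y-GLuc SERCaMP MJH297 cells after 48 h at 37C with compounds in an 11-point qHTS series.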
Experiment [9] can be described thus: Redox Reaction Profiling qHTS: Assay Interference Panel against the NCATS CANVASS Library (AID 1347401). In a few lines: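 Compounds in 11-point series incubated with 5 uM resazurin and 200 uM DTT in 50 mM HEPES pH 7.3, 50 mM NaCl. Resorufin fluorescence (Ex 525/Em 598) read before and after 15 min in the dark.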

Each structure is given as a SMILES string. Records with an inconclusive call do not appear. A call without a number means that no potency is given here. Calls of active or inactive are those of the source. The call rests on the fitted dose curve; in most records, active means well fitted curve in the direction sought with a large enough effect; inconclusive means small, poorly fitted or top-dose-only effect, or another doubt; inactive means no such curve, though single readings can be large; an effect the other way counts as inactive or inconclusive.

Sequence of Protein phosphatase 1D (Homo sapiens) (O15297 whole entry, looked up): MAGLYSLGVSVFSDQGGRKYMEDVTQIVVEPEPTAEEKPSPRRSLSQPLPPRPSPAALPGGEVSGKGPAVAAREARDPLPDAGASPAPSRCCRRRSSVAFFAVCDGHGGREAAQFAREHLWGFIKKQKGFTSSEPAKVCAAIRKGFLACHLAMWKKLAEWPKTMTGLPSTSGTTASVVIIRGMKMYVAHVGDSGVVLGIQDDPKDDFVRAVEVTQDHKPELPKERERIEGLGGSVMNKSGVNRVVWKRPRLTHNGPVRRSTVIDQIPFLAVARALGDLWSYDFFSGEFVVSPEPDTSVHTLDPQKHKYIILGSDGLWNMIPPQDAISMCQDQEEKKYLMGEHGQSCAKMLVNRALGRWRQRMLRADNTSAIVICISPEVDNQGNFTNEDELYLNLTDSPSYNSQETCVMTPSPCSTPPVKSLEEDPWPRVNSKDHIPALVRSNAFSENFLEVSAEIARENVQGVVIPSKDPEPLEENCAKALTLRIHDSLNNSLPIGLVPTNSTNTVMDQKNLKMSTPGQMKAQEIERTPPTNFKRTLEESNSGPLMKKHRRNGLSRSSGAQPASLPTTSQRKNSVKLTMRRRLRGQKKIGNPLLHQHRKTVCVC

On to `Nc1nc2c(c(=O)[nH]1)N(C=O)[C@H](CNc1ccc(C(=O)N[C@@H](CCC(=O)O)C(=O)O)cc1)CN2`, for which, in experiment [1], the Potency result is “inactive”.

As for `Cc1ccccc1C(=O)Nc1ccc(C(=O)N2CCCC(O)c3cc(Cl)ccc32)c(C)c1` (stereo not drawn), the outcome in experiment [2] was inactive. Besides, in experiment [3], the Potency result was “inactive”.

As for `Cc1ccc(-n2[nH]c(C)c(N=Nc3cccc(-c4cccc(C(=O)O)c4)c3O)c2=O)cc1C`, in [2], the compound was classed as inactive. In experiment [1], the Potency entry was “inactive”. In addition, the Potency in [3] was 12.6 µM (active).

With `COc1cc(C(C)C)c(Oc2cnc(NC(CO)CO)nc2N)cc1I`, the Potency result in experiment [1] was “inactive”.

For `COc1cccc2c1C(=O)c1c(O)c3c(c(O)c1C2=O)C[C@@](O)(C(=O)CO)C[C@@H]3O[C@H]1C[C@H](N)[C@@H](O)[C@H](C)O1`, the Potency in experiment [1] is 0.829 µM (active).

As to `Nc1ccn(C2CO[C@H](CO)O2)c(=O)n1` (stereo partly drawn), the result in experiment [2] was inactive. Also, the Potency entry in experiment [1] and in [3] was “inactive” throughout.

On to `C=CC(=O)N1CCc2ccc(-n3c(=O)ccc4cnc5ccc(-c6cnn(C)c6)cc5c43)cc21`, for which, in experiment [1], the Potency was 0.806 µM (active).

Take `C[C@H](NC(=O)[C@@H](O)c1cc(F)cc(F)c1)C(=O)N[C@@H]1C(=O)N(C)c2ccccc2-c2ccccc21`: the Potency entry in experiment [1] was “inactive”.

As for `OCCNC1CCCc2c1[nH]c1ccc(-c3ccccc3)cc21` (stereo not drawn), the Potency in experiment [1] was 20.8 µM (active).

For the compound `C=C(C)[C@@H]1CC[C@]2(C(=O)O)CC[C@]3(C)[C@H](CC[C@@H]4[C@@]5(C)CC[C@H](O)C(C)(C)[C@@H]5CC[C@]43C)[C@@H]12`, the compound was called inactive in experiment [4], in experiment [5], in experiment [6], in [8] and in experiment [9]. Also, the Potency in [7] is 33.1 µM (active).

Consider `C[C@H]1[C@@H](OC(=O)CCC(=O)O)O[C@@H]2O[C@@]3(C)CC[C@@H]4[C@H](C)CC[C@@H]1[C@@]24OO3`, for which, in experiment [1], the Potency entry is “inactive”.

As to `CCn1c(=O)c2c(nc(C=Cc3ccc(OC)c(OC)c3)n2C)n(CC)c1=O`, in experiment [2], the result was inactive. The Potency entry in experiment [3] was “inactive”.

As to `CC1(C)O[C@@H]2C[C@H]3[C@@H]4CCC5=CC(=O)C=C[C@]5(C)[C@@H]4[C@@H](O)C[C@]3(C)[C@]2(C(=O)CO)O1`, the result in experiment [2] was inactive. In experiment [3], the Potency result is “inactive”.

Consider `O=C1CSC(=O)N1C(CCc1ccncc1)COc1ccc(-c2cccc([N+](=O)[O-])c2)cc1` (stereo not drawn), for which the Potency entry in [1] is “inactive”.

`CC(C)c1cnn2c(NCc3ccccc3)cc(NCCCCCCN)nc12`: the Potency in experiment [1] is 26.2 µM (active).

In the case of `CCCCC(=O)O[C@]1(C(=O)CO)[C@@H](C)C[C@H]2[C@@H]3CCC4=CC(=O)C=C[C@]4(C)[C@@]3(F)[C@@H](O)C[C@@]21C`, the Potency result in [3] is “inactive”.
